In all, about 2,900 compounds were measured (“IRF Lucia reporter activity, fold change vs agonist alone”: median about 0.9, highest 2% from about 2.8 on). What follows is part of a selection rich in the highest values, with near analogues and random picks from the rest.
Legend:
[1] = test system: RAW-Dual; assay: IRF Lucia reporter activity, fold change vs agonist alone; higher = enhanced IRF activity; conditions: library stock concentration (final ~1000-fold dilution): 10 mM, agonist: MPLA (TLR4) […]
Method in brief: (§1)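 After 50 nL of library stock was delivered by pin tool to RAW-Dual macrophages (50,000 cells/well, DMEM, 384-well plates), a PRR agonist was added 1 h later and the plates were kept at 37 °C, 5% CO2. Twenty hours later, IRF was read from supernatant by QuantiLuc luminescence and NF-κB by QuantiBlue absorbance at 620 nm. Reporter activity is stated as fold change over agonist-alone wells. Wells with IncuCyte confluency under 70% of agonist controls in both mask sets were counted as cytotoxic.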

[2] = test system: RAW-Dual; assay: IRF Lucia reporter activity, fold change vs agonist alone; cytotoxicity flag (confluency mask): not cytotoxic; higher = enhanced IRF activity
Method in brief: as §1

[3] = test system: RAW-Dual; assay: IRF Lucia reporter activity, fold change vs agonist alone; cytotoxicity flag (confluency mask): cytotoxic (confluency <70% of control); higher = enhanced IRF activity
Method in brief: as §1

[4] = cytotoxicity flag (confluency mask): not cytotoxic
[5] = agonist: 3'3'-cGAMP (STING) 10 ug/mL
[6] = cytotoxicity flag (confluency mask): cytotoxic (confluency <70% of control)

CCOC(=O)c1ccc(N)cc1.Cl
IRF Lucia reporter activity [1, 4]: 1.01

CCOC(=O)c1ccc(N)cc1.Cl (library stock concentration (final ~1000-fold dilution): 10 mM)
IRF Lucia reporter activity [2, 5]: 0.942 | IRF Lucia reporter activity ([2]; agonist: LPS (TLR4) 0.1 ug/mL): 1.15

CCOC(=O)c1ccc(NC2CCCCC2)c(N)c1
IRF Lucia reporter activity [1, 4]: 1.83

CCn1cc(C(=O)O)c(=O)c2c(N)c(F)c(NC3CCCCC3)cc21 (library stock concentration (final ~1000-fold dilution): 10 mM)
IRF Lucia reporter activity [2, 5]: 0.545 | IRF Lucia reporter activity ([2]; agonist: LPS (TLR4) 0.1 ug/mL): 0.223

CCOC(=O)c1ccc(NC2CCCCC2)c(N)c1 (library stock concentration (final ~1000-fold dilution): 10 mM)
IRF Lucia reporter activity [2, 5]: 1.04 | IRF Lucia reporter activity ([2]; agonist: LPS (TLR4) 0.1 ug/mL): 4.71

NC(=O)C1CCC2CN1C(=O)N2OS(=O)(=O)O (stereo not given) (library stock concentration (final ~1000-fold dilution): 10 mM)
IRF Lucia reporter activity [2, 5]: 1.1 | IRF Lucia reporter activity ([2]; agonist: LPS (TLR4) 0.1 ug/mL): 1.21

NC(=O)C1CCC2CN1C(=O)N2OS(=O)(=O)O (stereo not given)
IRF Lucia reporter activity [1, 4]: 1.13

Oc1cc(CNC(=S)/C=C/c2cc(O)c(O)c(Br)c2)cc(O)c1O (library stock concentration (final ~1000-fold dilution): 10 mM)
IRF Lucia reporter activity [2, 5]: 0.312 | IRF Lucia reporter activity ([2]; agonist: LPS (TLR4) 0.1 ug/mL): 4.35

O=C1CCC(N2Cc3c(OCc4ccc(CN5CCOCC5)cc4)cccc3C2=O)C(=O)N1 (stereo not given) (library stock concentration (final ~1000-fold dilution): 10 mM)
IRF Lucia reporter activity [2, 5]: 1.05 | IRF Lucia reporter activity ([2]; agonist: LPS (TLR4) 0.1 ug/mL): 1.02

COc1cc(O)c(C(=O)Nc2nc(C(=O)NCCN(C(C)C)C(C)C)cs2)cc1OC.Cl.O.O.O
IRF Lucia reporter activity [1, 4]: 1.03

COc1cc(O)c(C(=O)Nc2nc(C(=O)NCCN(C(C)C)C(C)C)cs2)cc1OC.Cl.O.O.O (library stock concentration (final ~1000-fold dilution): 10 mM)
IRF Lucia reporter activity [2, 5]: 0.967 | IRF Lucia reporter activity ([2]; agonist: LPS (TLR4) 0.1 ug/mL): 0.665

COc1ncc(-c2ccc3nccc(-c4ccnnc4)c3c2)cc1NS(=O)(=O)c1ccc(F)cc1F (library stock concentration (final ~1000-fold dilution): 10 mM)
IRF Lucia reporter activity [2, 5]: 1.09 | IRF Lucia reporter activity ([2]; agonist: LPS (TLR4) 0.1 ug/mL): 3.52

CCCS(=O)(=O)Nc1ccc(F)c(C(=O)c2c[nH]c3ncc(-c4ccc(Cl)cc4)cc23)c1F (library stock concentration (final ~1000-fold dilution): 10 mM)
IRF Lucia reporter activity [2, 5]: 0.195 | IRF Lucia reporter activity ([2]; agonist: LPS (TLR4) 0.1 ug/mL): 0.356

COc1cc2nccc(Oc3ccc(NC(=O)Nc4ccc(F)cc4F)c(F)c3)c2cc1OC (library stock concentration (final ~1000-fold dilution): 10 mM)
IRF Lucia reporter activity [3, 5]: 1.02 | IRF Lucia reporter activity ([3]; agonist: LPS (TLR4) 0.1 ug/mL): 0.826

COc1ncc(-c2ccc3nccc(-c4ccnnc4)c3c2)cc1NS(=O)(=O)c1ccc(F)cc1F
IRF Lucia reporter activity [1, 4]: 1.11

CCCS(=O)(=O)Nc1ccc(F)c(C(=O)c2c[nH]c3ncc(-c4ccc(Cl)cc4)cc23)c1F
IRF Lucia reporter activity [1, 4]: 0.473

COc1cc2nccc(Oc3ccc(NC(=O)Nc4ccc(F)cc4F)c(F)c3)c2cc1OC
IRF Lucia reporter activity [1, 6]: 1.23

Cc1nc(Nc2ncc(C(=O)Nc3c(C)cccc3Cl)s2)cc(N2CCN(CCO)CC2)n1.Cl
IRF Lucia reporter activity [1, 4]: 0.77

Cc1nc(Nc2ncc(C(=O)Nc3c(C)cccc3Cl)s2)cc(N2CCN(CCO)CC2)n1.Cl (library stock concentration (final ~1000-fold dilution): 10 mM)
IRF Lucia reporter activity [2, 5]: 0.0778 | IRF Lucia reporter activity ([2]; agonist: LPS (TLR4) 0.1 ug/mL): 1.07

C=C1CCN(C(C)C(O)(Cn2cncn2)c2ccc(F)cc2F)CC1 (stereo not given) (library stock concentration (final ~1000-fold dilution): 10 mM)
IRF Lucia reporter activity [3, 5]: 1.25 | IRF Lucia reporter activity ([3]; agonist: LPS (TLR4) 0.1 ug/mL): 2.38

C=C1CCN(C(C)C(O)(Cn2cncn2)c2ccc(F)cc2F)CC1 (stereo not given)
IRF Lucia reporter activity [1, 6]: 2.14

CC(C)(C)NC(=O)c1cncn1C1CCN(c2ccc(-c3nnc(C(F)(F)F)o3)cn2)CC1 (library stock concentration (final ~1000-fold dilution): 10 mM)
IRF Lucia reporter activity [2, 5]: 1.33 | IRF Lucia reporter activity ([2]; agonist: LPS (TLR4) 0.1 ug/mL): 3.77

CC(C)CC(NC(=O)CNC(=O)c1cc(Cl)ccc1Cl)B(O)O (stereo not given)
IRF Lucia reporter activity [1, 4]: 1.08

CC(C)CC(NC(=O)CNC(=O)c1cc(Cl)ccc1Cl)B(O)O (stereo not given) (library stock concentration (final ~1000-fold dilution): 10 mM)
IRF Lucia reporter activity [2, 5]: 1 | IRF Lucia reporter activity ([2]; agonist: LPS (TLR4) 0.1 ug/mL): 1.16

COc1ccc2c(OC3CC4C(=O)NC5(C(=O)NS(=O)(=O)C6CC6)CC5/C=C\CCCCN(C)C(=O)C4C3)cc(-c3nc(C(C)C)cs3)nc2c1C (stereo not given) (library stock concentration (final ~1000-fold dilution): 10 mM)
IRF Lucia reporter activity [2, 5]: 1.04 | IRF Lucia reporter activity ([2]; agonist: LPS (TLR4) 0.1 ug/mL): 1.18
